PubChem BioAssay (NCI)
About 83,000 compounds went through this panel and 20% of them were active in at least one assay; those are over-represented in the sample as a whole.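 How to read the values: 0–100, growth inhibition (40 = 60% inhibited); 0, no net growth; -100 to 0, cell death (-40 = 40% of starting cells died; -100 = all dead).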 Calls of active or inactive are those of the source. How the source made its calls: active means growth percent below 10; inactive means the rest.

Assays:
Test in all cases: NCI-60 one-dose screen, 48 h (100 = growth as untreated, 0 = no growth, -100 = all killed)
Conditions in all cases: 10 µM unless noted
NCI-H23 lung = system: NCI-H23 lung
NCI-H226 lung = system: NCI-H226 lung
NCI-H322M lung = system: NCI-H322M lung
HOP-62 NSCLC = system: HOP-62 NSCLC
NCI-H460 lung = system: NCI-H460 lung
HOP-92 NSCLC = system: HOP-92 NSCLC
NCI-H522 lung = system: NCI-H522 lung
A549/ATCC NSCLC = system: A549/ATCC NSCLC
786-0 renal = system: 786-0 renal
COLO 205 colon = system: COLO 205 colon
DU-145 prostate = system: DU-145 prostate
K-562 leukemia = system: K-562 leukemia
MALME-3M melanoma = system: MALME-3M melanoma
MDA-MB-231 breast = system: MDA-MB-231 breast
RXF 393 renal = system: RXF 393 renal
SF-268 CNS = system: SF-268 CNS
SF-295 CNS = system: SF-295 CNS
SF-539 CNS = system: SF-539 CNS
UACC-257 melanoma = system: UACC-257 melanoma
M14 melanoma = system: M14 melanoma

Measured: growth

Nn1c(-c2ccc(Cl)cc2)nc2c(-c3ccc(Cl)cc3)nc3ccc(Cl)cc3c2c1=O
active: NCI-H226 lung 1.77% | HOP-62 NSCLC -78.2% | NCI-H460 lung -63.2% | A549/ATCC NSCLC -61.2% | 786-0 renal -65.3% | DU-145 prostate -32.5% | RXF 393 renal 1.11% | UACC-257 melanoma 3.36% | M14 melanoma -0.438%
inactive: NCI-H23 lung 56.3% | NCI-H322M lung 35.3% | HOP-92 NSCLC 27.4% | NCI-H522 lung 48.9% | COLO 205 colon 22.3% | K-562 leukemia 18.5% | MALME-3M melanoma 10.1% | MDA-MB-231 breast 36.6% | SF-268 CNS 14.8% | SF-295 CNS 22.6% | SF-539 CNS 14.1%

O=C1C(=C(O)c2ccccc2)C(=O)c2ccccc21
inactive: NCI-H23 lung 103% | NCI-H226 lung 104% | NCI-H322M lung 109% | HOP-62 NSCLC 99.5% | NCI-H460 lung 116% | HOP-92 NSCLC 88% | NCI-H522 lung 101% | A549/ATCC NSCLC 105% | 786-0 renal 95.6% | COLO 205 colon 121% | DU-145 prostate 104% | K-562 leukemia 95.4% | MALME-3M melanoma 103% | MDA-MB-231 breast 107% | RXF 393 renal 135% | SF-268 CNS 95.2% | SF-295 CNS 105% | SF-539 CNS 100% | UACC-257 melanoma 108% | M14 melanoma 102%

CN1CCCc2cc(/C=C3\SC(=S)N(C(Cc4ccc(O)cc4)C(=O)O)C3=O)ccc21 (stereo not given)
inactive: NCI-H23 lung 78% | NCI-H226 lung 99.8% | NCI-H322M lung 108% | HOP-62 NSCLC 109% | NCI-H460 lung 107% | HOP-92 NSCLC 93.8% | NCI-H522 lung 91.5% | A549/ATCC NSCLC 105% | 786-0 renal 99.8% | COLO 205 colon 112% | DU-145 prostate 104% | K-562 leukemia 91.3% | MALME-3M melanoma 88.9% | MDA-MB-231 breast 96.1% | RXF 393 renal 99.4% | SF-268 CNS 97.2% | SF-295 CNS 98.2% | SF-539 CNS 102% | UACC-257 melanoma 99.6% | M14 melanoma 101%

CCCCCCNC(=O)Oc1ccc(/C(=C(/CC)Cc2ccccc2)c2ccc(OCCCN(C)C)cc2)cc1
active: K-562 leukemia 7.11%
inactive: NCI-H23 lung 79% | NCI-H226 lung 95.5% | NCI-H322M lung 89.3% | HOP-62 NSCLC 83.2% | NCI-H460 lung 40.2% | HOP-92 NSCLC 54.3% | NCI-H522 lung 89% | A549/ATCC NSCLC 71.6% | 786-0 renal 68.8% | COLO 205 colon 65.6% | DU-145 prostate 89.4% | MALME-3M melanoma 83.3% | MDA-MB-231 breast 67.5% | RXF 393 renal 80.3% | SF-268 CNS 80.8% | SF-295 CNS 116% | SF-539 CNS 99.1% | UACC-257 melanoma 80.8% | M14 melanoma 85.2%

Clc1cccc(Nc2ncnc3ccc(-c4cncc(-n5cnnn5)c4)cc23)c1
inactive: NCI-H23 lung 80% | NCI-H226 lung 73% | NCI-H322M lung 15.2% | HOP-62 NSCLC 83% | NCI-H460 lung 81.6% | HOP-92 NSCLC 21.7% | NCI-H522 lung 49.2% | A549/ATCC NSCLC 55.7% | 786-0 renal 42.9% | COLO 205 colon 87.9% | DU-145 prostate 43.5% | K-562 leukemia 71.5% | MALME-3M melanoma 88.2% | MDA-MB-231 breast 67.3% | RXF 393 renal 48.4% | SF-268 CNS 70.6% | SF-295 CNS 76.9% | SF-539 CNS 87.3% | UACC-257 melanoma 92.9% | M14 melanoma 53.2%

O=C1OCC2=C1C(c1cccc(C(F)(F)F)c1)c1cc3c(cc1N2CCO)OCCO3 (stereo not given)
inactive: NCI-H23 lung 28.5% | NCI-H226 lung 52.3% | NCI-H322M lung 51.3% | HOP-62 NSCLC 23.5% | HOP-92 NSCLC 63.3% | A549/ATCC NSCLC 16.3% | 786-0 renal 25.5% | DU-145 prostate 16% | MALME-3M melanoma 49.5% | MDA-MB-231 breast 37.6% | RXF 393 renal 10.9% | SF-268 CNS 38.8% | UACC-257 melanoma 65.3%
active: NCI-H460 lung 7.21% | NCI-H522 lung 7.2% | COLO 205 colon -17.7% | K-562 leukemia 9.6% | SF-295 CNS 0.743% | SF-539 CNS -8.3% | M14 melanoma -6.89%

COc1cc(/C=N/NC(=O)CCN2c3ccccc3Sc3ccccc32)cc(OC)c1OC
inactive: NCI-H23 lung 71.8% | NCI-H226 lung 79.3% | NCI-H322M lung 83.2% | HOP-62 NSCLC 101% | NCI-H460 lung 95.8% | HOP-92 NSCLC 61.5% | NCI-H522 lung 70.3% | A549/ATCC NSCLC 79% | 786-0 renal 96.8% | COLO 205 colon 105% | DU-145 prostate 97.4% | K-562 leukemia 61.7% | MALME-3M melanoma 93.3% | MDA-MB-231 breast 68.5% | RXF 393 renal 85.8% | SF-268 CNS 93.8% | SF-295 CNS 74.3% | SF-539 CNS 85.6% | UACC-257 melanoma 92.7% | M14 melanoma 79.3%
